Compound activity as filed in PubChem BioAssay.
SUMO Mot1 rescue – yeast Mot1-301 growth rescue at high temperature, primary screen, SUMOylation pathway inhibitor project, S. cerevisiae, ATP luminescence, 38.5C | S. cerevisiae Mot1-301 growth rescue; percent above DMSO median, 100 means doubled | growth rescue, % at 18.8 µM | 320,000 tested, 1% active;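 active = every valid replicate shows activation above 250% relative to neutral control wells; inactive = the rest, any valid replicate at or below 250%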
Casp6 inh – human caspase-6 inhibitors, primary screen, biochemical, VEID-R110 fluorescence, single point, set 2; P55212; purified caspase-6, Z-VEID-R110 cleavage fluorescence; inhibition, % at 12.5 µM; 350,000 tested, 0.53% active;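 active = mean inhibition across replicates at least about 35%, with every replicate also reaching that limit, limit read from the data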
Target sequence (P55212 24-179 limits assumed): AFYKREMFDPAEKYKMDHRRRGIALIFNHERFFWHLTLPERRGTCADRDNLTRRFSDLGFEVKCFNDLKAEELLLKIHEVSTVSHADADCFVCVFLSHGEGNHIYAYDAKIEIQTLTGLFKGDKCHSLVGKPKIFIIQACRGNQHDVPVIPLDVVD
Target sequence (P55212 194-293 limits assumed): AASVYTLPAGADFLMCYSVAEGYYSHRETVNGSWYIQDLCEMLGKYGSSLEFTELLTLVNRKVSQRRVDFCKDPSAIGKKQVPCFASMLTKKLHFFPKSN
ALR H2O2 inh – inhibitors of human ALR sulfhydryl oxidase, primary screen, biochemical, H2O2 detection, HRP-luminol luminescence, single point; inhibition, % (concentration not given with the values); purified ALR, DTT oxidation; 290,000 tested, 3.8% active;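 active = mean replicate inhibition above about 79%, with every replicate also reaching it, limit read from the data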
Target sequence (P55789 whole entry, looked up): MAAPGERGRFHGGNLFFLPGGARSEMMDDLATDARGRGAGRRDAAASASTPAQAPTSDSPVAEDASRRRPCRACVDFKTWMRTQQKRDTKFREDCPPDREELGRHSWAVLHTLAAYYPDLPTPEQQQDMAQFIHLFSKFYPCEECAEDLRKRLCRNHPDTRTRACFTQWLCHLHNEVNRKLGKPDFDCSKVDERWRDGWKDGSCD
NSD2 inh – NSD2 histone methyltransferase inhibitors, primary screen, biochemical, AlphaScreen, single concentration, set 2; inhibition, % at 12.5 µM; Histone-lysine N-methyltransferase NSD2 (Homo sapiens), O96028; NSD2 peptide methylation, 120 min; 310,000 tested, 0.54% active; in the data active = inhibition above about 50%
N-glyco inh – increase of ERlucT glycosylation luciferase signal, primary screen, N-linked glycosylation inhibitor project, D54 ERlucT cells, luminescence, set 2 | D54 ERlucT glycosylation luciferase reporter, 24 h; percent of 100 nM tunicamycin response | reporter increase, % at 12.5 µM | 360,000 tested, 0.23% active | AID 588692, 2011;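 active = mean luciferase reporter signal, scaled so untreated is 0 and the glycosylation-blocking control 100, at or above a set limit in every replicate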;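 also: luciferase carries N-glycosylation sites so blocking glycosylation raises the light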
CDK5 p35 inh – inhibitors of human CDK5/p35 kinase, primary screen, biochemical, single concentration. 330,000 tested, 0.01% active. Recombinant CDK5/p35, ADP-Glo luminescence, 60 min. Cyclin-dependent kinase 5 (Homo sapiens) + Cyclin-dependent kinase 5 activator 1 (Homo …. inhibition, % at 10 µM. AID 488839, 2010;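 active = highest replicate inhibition of at least 50% and at least 75% of replicates reaching 50%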
Mot1 SUMO dose – growth restoration of Mot1-301 yeast on galactose, dose response, SUMO pathway inhibitor project, whole organism, S. cerevisiae, ATP luminescence, cherry-picked samples. shares compounds with SUMO Mot1 rescue. S. cerevisiae Mot1-301 galactose growth, 24 h; -100 = growth of slx-deleted rescue strain. growth activity, percent, % at 42 µM. 2,300 tested, under 10 active;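 active = Signal drops as the depositor expects, and the fitted half-maximal dose is no more than ten times the top valid tested dose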;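 also: more negative values mean stronger growth rescue toward the control strain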
Each line names hits and unclear results; the compound was inactive in the other large screens (follow-up assays come after a bar, where shown). Sampled rows, rich in hits. Any-hit rate of the full collection: about 3.9%.

COCCn1c(C)cc(C(=O)CN2C(=O)NC3(CCCCCCC3)C2=O)c1C	SUMO Mot1 rescue 667.4 | Mot1 SUMO dose inactive
C/C(CC(=O)Nc1cccnc1)=N\NC(=O)C(C)Oc1ccc(Cl)cc1Cl (configuration not stated)	SUMO Mot1 rescue 671.3 | Mot1 SUMO dose inactive
CCn1c(N)c(C(=O)Nc2ccccc2C(=O)OC)sc1=S	none (no result: Casp6 inh)
COc1ccc(NC(=O)N[C@H]2CC[C@H](CCNC(=O)CCN3CCCCC3)O[C@H]2CO)cc1	none (no result: SUMO Mot1 rescue, ALR H2O2 inh, NSD2 inh, N-glyco inh, CDK5 p35 inh)
O=C(C[C@H]1CC[C@@H]2[C@H](COC[C@@H](O)CN2C(=O)Nc2ccc(F)cc2)O1)NCCc1ccccc1	none (no result: SUMO Mot1 rescue, ALR H2O2 inh, NSD2 inh, N-glyco inh, CDK5 p35 inh)
CNC(=O)CSc1nc2c(c(=O)n(C)c(=O)n2C)n1Cc1ccc(C)cc1	none
CCN(CC)c1ccc(C=C2C(=O)OC(c3ccccc3)OC2=O)cc1 (configuration not stated)	SUMO Mot1 rescue active | Mot1 SUMO dose inactive
C/C=C/c1cccc(-c2nc(C(=O)N(C)C)cc3c2[C@@H](CCO)N([S@](=O)C(C)(C)C)C3)c1	none (no result: SUMO Mot1 rescue, ALR H2O2 inh, NSD2 inh, N-glyco inh, CDK5 p35 inh)
CC(OC(=O)c1ccc(S(=O)(=O)N(C)c2ccccc2)cc1)C(=O)NCCC1=CCCCC1 (configuration not stated)	none (no result: ALR H2O2 inh)
Cc1ccc(S(=O)(=O)N(C)C[C@H]2Oc3ccc(NS(C)(=O)=O)cc3CC(=O)N([C@@H](C)CO)C[C@@H]2C)cc1	none (no result: SUMO Mot1 rescue, ALR H2O2 inh, NSD2 inh, N-glyco inh, CDK5 p35 inh)
CCn1cc(C(=O)N2CCN(c3ccc(OC)cc3)CC2)c(=O)c2cc(S(=O)(=O)N3CCOCC3)ccc21	SUMO Mot1 rescue 798.4 (no result: CDK5 p35 inh) | Mot1 SUMO dose inactive
CCOc1c(Br)cc(C(N)=O)cc1OC	none (no result: Casp6 inh)
Clc1ccccc1-c1nc2ccccc2[nH]1	none
COc1ccc(/C=C(/C#N)S(=O)(=O)c2ccc(C)cc2)cc1	SUMO Mot1 rescue active (no result: Casp6 inh) | Mot1 SUMO dose inactive
CS(=O)(=O)Nc1ccc2c(c1)[C@@H]1C[C@H](CC(=O)NCc3ccc(Oc4ccccc4)cc3)O[C@@H](CO)[C@@H]1O2	none (no result: SUMO Mot1 rescue, ALR H2O2 inh, NSD2 inh, N-glyco inh, CDK5 p35 inh)
CC(C)C(NC(=O)c1ccccc1)C(=O)NCC(c1ccccc1)N(C)C (configuration not stated)	SUMO Mot1 rescue active | Mot1 SUMO dose inactive
Cc1ccc(NC(=O)CN2CCN(CCN=CC3=C(O)CC(C)(C)CC3=O)CC2)cc1	SUMO Mot1 rescue 984.7 (no result: Casp6 inh) | Mot1 SUMO dose inactive
O=C(N/N=C/c1ccoc1)c1ccccc1	none
CC(=O)Nc1cccc2cc(O)ccc12	none (no result: SUMO Mot1 rescue, ALR H2O2 inh)
Cc1cccc(Nc2ccccc2C(=O)OCC(=O)N(C)C2CCS(=O)(=O)C2)c1C (configuration not stated)	none (no result: Casp6 inh)
C[C@@H]1CCCCO[C@@H](CN(C)S(=O)(=O)c2cccs2)[C@H](C)CN([C@H](C)CO)C(=O)c2cc(NS(=O)(=O)c3ccc(F)cc3)ccc2O1	none (no result: SUMO Mot1 rescue, ALR H2O2 inh, NSD2 inh, N-glyco inh, CDK5 p35 inh)
Cc1ccc(NC(=O)COc2ccccc2C(=O)NCCN(C)C)cc1	SUMO Mot1 rescue 800 (no result: Casp6 inh, N-glyco inh, CDK5 p35 inh) | Mot1 SUMO dose inactive
CNC[C@@H]1Oc2ccc(NC(=O)CCC(F)(F)F)cc2CC(=O)N([C@@H](C)CO)C[C@H]1C	none (no result: SUMO Mot1 rescue, ALR H2O2 inh, NSD2 inh, N-glyco inh, CDK5 p35 inh)
CC(=O)Nc1sc2c(c1C(c1ccc(F)cc1)N1CCOCC1)CCCC2 (configuration not stated)	SUMO Mot1 rescue 385 (no result: Casp6 inh) | Mot1 SUMO dose inactive
Cc1nn(C(C)(C)C)c(OC(=O)c2ccc3c(c2)OCO3)c1S(=O)(=O)c1ccccc1	SUMO Mot1 rescue active (no result: Casp6 inh) | Mot1 SUMO dose inactive
CCOc1ccccc1NC(=O)c1ccc2c(c1)C(=O)N(CC(C)C)C2=O	SUMO Mot1 rescue 551 | Mot1 SUMO dose inactive
Cc1ccnc(NC(c2cccnc2)c2ccc3cccnc3c2O)c1 (configuration not stated)	SUMO Mot1 rescue active | Mot1 SUMO dose inactive
Cc1cccc(NC(=O)CSc2ncnc3sc4c(c23)CCCC4)c1	none (no result: SUMO Mot1 rescue, Casp6 inh, ALR H2O2 inh, N-glyco inh, CDK5 p35 inh)
O=C(CNC(=O)c1ccc(Cl)cc1Cl)OCC(=O)N1CCOCC1	none (no result: SUMO Mot1 rescue, Casp6 inh, ALR H2O2 inh, N-glyco inh, CDK5 p35 inh)
COc1ccc(/C=N/NC(=O)c2ccc(COc3ccccc3Cl)o2)cc1	none
CCN(Cc1ccccc1)Cc1ccc(OCc2ccccc2)c(OC)c1	SUMO Mot1 rescue 365 | Mot1 SUMO dose inactive
Cc1cc(C)cc(C(=O)N/N=C/c2ccoc2)c1	none
CCc1ccc(N(C(=O)CNC(=O)c2ccco2)C(C(=O)NCC2CCCO2)c2ccccc2)cc1 (configuration not stated)	none
Cc1cccc(OCC(O)CN2C(C)(C)CC(O)CC2(C)C)c1 (configuration not stated)	SUMO Mot1 rescue 571 (no result: Casp6 inh) | Mot1 SUMO dose inactive
Cc1noc(C)c1NC(=O)N(C)C[C@@H]1Oc2c(NC(=O)Nc3ccc4c(c3)OCO4)cccc2C(=O)N([C@H](C)CO)C[C@H]1C	none (no result: SUMO Mot1 rescue, ALR H2O2 inh, NSD2 inh, N-glyco inh, CDK5 p35 inh)
Cc1cc(C)c(S(=O)(=O)/N=C2\C=C(Nc3ccc(C(=O)O)cc3)C(=O)c3ccccc32)c(C)c1	none (no result: ALR H2O2 inh, NSD2 inh)
COc1ccc2c3c(n(C)c2c1)[C@H](CO)N(C(=O)Cc1ccccc1)CC31CN(C(=O)Cc2ccccc2)C1	none (no result: SUMO Mot1 rescue, ALR H2O2 inh, NSD2 inh, N-glyco inh, CDK5 p35 inh)
C=CSc1sc(Cl)c(N(C)C)c1[N+](=O)[O-]	SUMO Mot1 rescue 411.3 | Mot1 SUMO dose inactive
COc1ccccc1NC(=O)c1nn(-c2cccc(C(F)(F)F)c2)ccc1=O	SUMO Mot1 rescue active (no result: Casp6 inh) | Mot1 SUMO dose inactive
Cc1ccc2c(c1)N(CC(=O)NCCCN1CCN(C)CC1)C(=O)CO2	SUMO Mot1 rescue 634 | Mot1 SUMO dose inactive
Cc1ccc(NC(=O)C2CCCN2C(=O)OCc2ccccc2)c(C)c1 (configuration not stated)	none
CCS(=O)(=O)N1CCC(C(=O)N2CCc3ccccc3C2)CC1	SUMO Mot1 rescue 364 (no result: Casp6 inh, NSD2 inh) | Mot1 SUMO dose inactive
CC(C)[C@H](N)C(=O)NC[C@H](CC(=O)NC[C@H]1CC[C@H](C(=O)O)CC1)c1ccc(Cl)cc1	none
